Experimental data taken from PubChem BioAssay.
The source made the active and inactive calls.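 How the source made its calls, unless noted: active means normalized viability below 100% at a tested concentration; inactive means the rest.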

Key:
[1] = drug combination growth inhibition, ovarian cancer – cell-based, oncology-focused library, rucaparib conditional, profiling panel (AID 1508598); conditions: patient-derived ovarian cancer cells, CellTiter-Glo viability, 144 h, stronger effect = lower value
[2] = liver-stage malaria parasite load reduction – cell-based, known kinase inhibitor set, luminescence, hepatoma host viability (AID 624392; call rule not given here;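 further: infected cells incubated roughly two days before readout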); conditions: Plasmodium liver stage in hepatoma cells, luciferase luminescence, concentration not given here; liver cell % of control: measured here: host liver cell viability; parasite % of control: stronger effect = lower value
[3] = altered dexamethasone sensitivity, NF-kB reporter, cell-based, luciferase, IL-1B stimulus (AID 624486; call rule not given here;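 on percent of negative control (+Dex): 100% = mean signal of vehicle control wells on the plate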); conditions: IL-1B + dexamethasone, luminescence; percent of negative control (+Dex): actives lie on both sides, concentration not given here; z-score: measured here: IL-1B alone, no Dex
[4] = C. elegans survival during P. aeruginosa infection – whole organism (AID 651566; call rule not given here;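 further: tested at 14 µM; sign flipped so higher z means a lower ratio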); conditions: C. elegans killed by P. aeruginosa, survival ratio
[5] = pro-inflammatory signaling induction in mouse macrophages – cell-based, murine, luminescence (AID 652131; call rule not given here); conditions: murine macrophage pro-inflammatory reporter, stronger effect = higher value
[6] = MELAS cybrid and Rieske KO viability enhancers – cell-based, MELAS cybrids, Rieske KO mouse fibroblasts, CellTiter-Glo, primary screen (AID 1508586;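 active means mean z-score across replicates of 1.96 or higher in either the MELAS or the Rieske mutant cell line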;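 further: z relative to plate mean and SD of compound and empty wells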); conditions: low glucose
[7] = at 0.000305 µM, OCI-C5x cells, with rucaparib 10 µM, 100% = cells with rucaparib alone
[8] = at 0.000305 µM, OCI-C5x cells, without rucaparib
[9] = at 0.000305 µM, OCI-P5x cells, with rucaparib 20 µM, 100% = cells with rucaparib alone
[10] = at 0.000305 µM, OCI-P5x cells, without rucaparib
[11] = at 0.00122 µM, OCI-C5x cells, with rucaparib 10 µM, 100% = cells with rucaparib alone
[12] = at 0.00122 µM, OCI-C5x cells, without rucaparib
[13] = at 0.00122 µM, OCI-P5x cells, with rucaparib 20 µM, 100% = cells with rucaparib alone
[14] = at 0.00122 µM, OCI-P5x cells, without rucaparib
[15] = at 0.00488 µM, OCI-C5x cells, with rucaparib 10 µM, 100% = cells with rucaparib alone
[16] = at 0.00488 µM, OCI-C5x cells, without rucaparib
[17] = at 0.00488 µM, OCI-P5x cells, with rucaparib 20 µM, 100% = cells with rucaparib alone
[18] = at 0.00488 µM, OCI-P5x cells, without rucaparib
[19] = at 0.0195 µM, OCI-C5x cells, with rucaparib 10 µM, 100% = cells with rucaparib alone
[20] = at 0.0195 µM, OCI-C5x cells, without rucaparib
[21] = at 0.0195 µM, OCI-P5x cells, with rucaparib 20 µM, 100% = cells with rucaparib alone
[22] = at 0.0195 µM, OCI-P5x cells, without rucaparib
[23] = at 0.0781 µM, OCI-C5x cells, with rucaparib 10 µM, 100% = cells with rucaparib alone
[24] = at 0.0781 µM, OCI-C5x cells, without rucaparib
[25] = at 0.0781 µM, OCI-P5x cells, with rucaparib 20 µM, 100% = cells with rucaparib alone
[26] = at 0.0781 µM, OCI-P5x cells, without rucaparib
[27] = at 0.313 µM, OCI-C5x cells, with rucaparib 10 µM, 100% = cells with rucaparib alone
[28] = at 0.313 µM, OCI-C5x cells, without rucaparib
[29] = at 0.313 µM, OCI-P5x cells, with rucaparib 20 µM, 100% = cells with rucaparib alone
[30] = at 0.313 µM, OCI-P5x cells, without rucaparib
[31] = at 1.25 µM, OCI-C5x cells, with rucaparib 10 µM, 100% = cells with rucaparib alone
[32] = at 1.25 µM, OCI-C5x cells, without rucaparib
[33] = at 1.25 µM, OCI-P5x cells, with rucaparib 20 µM, 100% = cells with rucaparib alone
[34] = at 1.25 µM, OCI-P5x cells, without rucaparib
[35] = at 5 µM, OCI-C5x cells, with rucaparib 10 µM, 100% = cells with rucaparib alone
[36] = at 5 µM, OCI-C5x cells, without rucaparib
[37] = at 5 µM, OCI-P5x cells, with rucaparib 20 µM, 100% = cells with rucaparib alone
[38] = at 5 µM, OCI-P5x cells, without rucaparib
[39] = MELAS cybrid survival, CellTiter-Glo 48 h, stronger effect = higher value
[40] = Rieske KO mouse fibroblast survival, CellTiter-Glo 72 h

C[C@@]12CC[C@H]3c4ccc(O)cc4C[C@@H](CCCCCCCCCS(=O)CCCC(F)(F)C(F)(F)F)[C@H]3[C@@H]1CC[C@@H]2O (some centres not stated)
inactive: viability [1, 7] 127% | viability [1, 9] 110% | viability [1, 10] 107% | viability [1, 11] 116% | viability [1, 13] 109% | viability [1, 14] 112% | viability [1, 15] 118% | viability [1, 16] 110% | viability [1, 17] 116% | viability [1, 18] 117% | viability [1, 19] 118% | viability [1, 20] 108% | viability [1, 21] 116% | viability [1, 22] 122% | viability [1, 23] 114% | viability [1, 24] 112% | viability [1, 25] 119% | viability [1, 26] 118% | viability [1, 27] 119% | viability [1, 28] 125% | viability [1, 29] 122% | viability [1, 30] 120% | viability [1, 31] 123% | viability [1, 32] 112% | viability [1, 33] 119% | viability [1, 34] 121% | viability [1, 35] 124% | viability [1, 36] 128% | viability [1, 37] 119% | viability [1, 38] 122%
active: viability [1, 8] 99.5% | viability [1, 12] 98.6%

NC(=O)Cc1ccccc1Oc1nccc(-c2c(-c3ccc(F)cc3)ncn2C2CCNCC2)n1
inactive: parasite % of control [2] 160% | percent of negative control (+Dex) [3] 105% | z-score [4] -0.78 | z-score [5] 0.598 | z-score [6, 39] -0.586
110%: liver cell % of control [2]
0.475: z-score [3]
-0.373: z-score [6, 40]

O=C1[C@H](CC[C@H](O)c2ccc(F)cc2)[C@H](c2ccc(O)cc2)N1c1ccc(F)cc1
active: viability [1, 25] 98% | viability [1, 29] 94.9% | viability [1, 33] 96.5% | viability [1, 34] 96.4% | viability [1, 37] 84.2% | viability [1, 38] 94.6%
inactive: viability [1, 7] 109% | viability [1, 8] 121% | viability [1, 9] 106% | viability [1, 10] 117% | viability [1, 11] 107% | viability [1, 12] 117% | viability [1, 13] 107% | viability [1, 14] 114% | viability [1, 15] 111% | viability [1, 16] 114% | viability [1, 17] 101% | viability [1, 18] 112% | viability [1, 19] 109% | viability [1, 20] 118% | viability [1, 21] 104% | viability [1, 22] 106% | viability [1, 23] 107% | viability [1, 24] 108% | viability [1, 26] 102% | viability [1, 27] 111% | viability [1, 28] 111% | viability [1, 30] 104% | viability [1, 31] 126% | viability [1, 32] 111% | viability [1, 35] 128% | viability [1, 36] 103%

NCCCC[C@@H]1NC(=O)[C@@H]2C[C@H](NC(=O)c3sccc3Cl)CN2C1=O
inactive: z-score [6, 39] -0.4
-0.67: z-score [6, 40]

NC(=O)c1cc(-c2ccc(F)cc2)cc(-c2ccncc2)c1N
110%: liver cell % of control [2]
0.289: z-score [6, 40]
inactive: parasite % of control [2] 93.1% | percent of negative control (+Dex) [3] 92.5% | z-score [4] 0.64 | z-score [5] -0.928 | z-score [6, 39] -0.833
0.27: z-score [3]

CC(=O)O[C@]12CO[C@@H]1C[C@H](O)[C@]1(C)C(=O)[C@H](O)C3=C(C)[C@H](OC(=O)[C@H](O)[C@@H](NC(=O)OC(C)(C)C)c4ccccc4)C[C@](O)([C@H](OC(=O)c4ccccc4)C21)C3(C)C (some centres not stated)
active: viability [1, 11] 86.4% | viability [1, 12] 76% | viability [1, 13] 93% | viability [1, 14] 33.3% | viability [1, 15] 37.6% | viability [1, 16] 32.6% | viability [1, 17] 70.1% | viability [1, 18] 19.5% | viability [1, 19] 41.9% | viability [1, 20] 35.3% | viability [1, 21] 56.6% | viability [1, 22] 16.8% | viability [1, 23] 38.2% | viability [1, 24] 33.7% | viability [1, 25] 61.2% | viability [1, 26] 19.8% | viability [1, 27] 41.5% | viability [1, 28] 37.8% | viability [1, 29] 55.6% | viability [1, 30] 18.6% | viability [1, 31] 47.4% | viability [1, 32] 41.3% | viability [1, 33] 55.9% | viability [1, 34] 20.7% | viability [1, 35] 37.7% | viability [1, 36] 56.7% | viability [1, 37] 34.2% | viability [1, 38] 16.1%
inactive: viability [1, 7] 118% | viability [1, 8] 115% | viability [1, 9] 120% | viability [1, 10] 106%

COc1cccc(Nc2nccc(-c3cnn4ncccc34)n2)c1
inactive: parasite % of control [2] 13.4% | z-score [4] 0.695 | z-score [5] -1.68 | z-score [6, 39] 0.875
active: percent of negative control (+Dex) [3] 3%
1.18: z-score [6, 40]
-9.21: z-score [3]
85.6%: liver cell % of control [2]

NC(=O)c1sc(-n2cnc3ccccc32)cc1OCc1ccccc1Br
77.6%: liver cell % of control [2]
-0.437: z-score [6, 40]
0.185: z-score [3]
inactive: parasite % of control [2] 256% | percent of negative control (+Dex) [3] 101% | z-score [4] -0.075 | z-score [5] 0.164 | z-score [6, 39] -0.754

CC(C)CC(CC(=O)NO)C(=O)N[C@@H](Cc1ccc2ccccc2c1)C(=O)N[C@@H](C)C(=O)NCCN (some centres not stated)
inactive: viability [1, 7] 123% | viability [1, 8] 120% | viability [1, 10] 101% | viability [1, 11] 111% | viability [1, 12] 110% | viability [1, 15] 123% | viability [1, 16] 118% | viability [1, 19] 123% | viability [1, 20] 120% | viability [1, 23] 132% | viability [1, 24] 102% | viability [1, 27] 114% | viability [1, 28] 114% | viability [1, 31] 134% | viability [1, 32] 112% | viability [1, 35] 112% | viability [1, 36] 110%
active: viability [1, 9] 90.2% | viability [1, 13] 88.9% | viability [1, 14] 99.8% | viability [1, 17] 92% | viability [1, 18] 94.4% | viability [1, 21] 84.6% | viability [1, 22] 100% | viability [1, 25] 90% | viability [1, 26] 92.6% | viability [1, 29] 91.3% | viability [1, 30] 92.3% | viability [1, 33] 85.1% | viability [1, 34] 86% | viability [1, 37] 78.6% | viability [1, 38] 88.3%
